An excerpt weighted towards active compounds, which were near 12% of everything screened.
G9a block: blocks human histone lysine methyltransferase G9a. Q96KQ7. G9a H3K9 monomethylation, AlphaScreen, 2 h. Potency, µM (series often up to 102 µM), inactives show at the top dose activity, negative = inhibition, hits mostly inhibitors. 8.8% of 350,000 active. AID 504332; also: % is scaled to controls: 0 for no effect and ±100 for the full control effect; nearly all actives have a fitted effect of over 75% in size
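AlphaScreen read-out: biotin-H3K9 peptide (500 nM) methylation by 20 nM enzyme with 20 uM SAM, 2 h at room temperature after 15 min compound preincubation; anti-monomethyl H3K9 antibody plus donor/acceptor beads, 10 min dark.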
Sfp inh: inhibitors of Bacillus subtilis Sfp phosphopantetheinyl transferase; Q9F4F7; Potency, µM, inactives show largest response in the series, negative = inhibition, hits mostly inhibitors; Biochemical Sfp PPTase activity, qHTS; 3.5% of 310,000 active; AID 1490;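 also: the enzyme is Sfp with the accession as filed and its product quenches rhodamine fluorescence; 0% = enzyme reaction without inhibitor and -100% = no enzyme wells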
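Sfp 15 nM + cpd, 15 min RT; start w/ rhodamine-CoA 5 uM, BHQ-2-YbbR 12.5 uM (final); 50 mM Hepes pH 7.6, 10 mM MgCl2, 0.01% NP-40, 0.01% BSA; read 525/598 nm at 0 and 30 min.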
JMJD2A Tudor inh: blocks the human JMJD2A Tudor domain | AlphaScreen JMJD2A-Tudor / H3K4me3 peptide binding | Potency, µM (top dose mostly 114 µM), for inactives: at the top dose activity change, negative = inhibition, actives largely listed as inhibitors | 4.4% of 390,000 active | AID 504339; also: % is scaled to controls: 0 for no effect and ±100 for the full control effect; nearly all actives have a fitted effect of over 50% in size
HP1b binding inh: inhibitors of HP1-beta chromodomain binding to methylated histone tails. AlphaScreen HP1-beta / biotin-H3K9me3 peptide binding. Potency, µM (titrated, usually from 114 µM), for inactives: at the top dose activity change, negative = inhibition, most hits filed as inhibitors. 0.56% of 390,000 active. AID 540317; also: nearly all actives have a fitted effect of over 70% in size
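HP1-beta protein (50 nM final) preincubated 30 min at room temperature with biotinylated H3(1-18)K9me3 peptide (50 nM) in PBS pH 7.4, 0.01% Tween-20, then compound added for 30 min. AlphaScreen streptavidin donor/nickel chelate acceptor beads (10 ug/mL final), 30 min dark, luminescence read.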
PLK1 PBD block: PLK1 (human) polo-box domain binding inhibition; P53350; Plk1 PBD binding of FITC phosphopeptide, fluorescence polarization; Potency, µM, inactives show max response, negative = inhibition, actives largely listed as inhibitors; 2.8% of 360,000 active; also: series mostly up to about 57 µM; % is scaled to controls: 0 for no effect and ±100 for the full control effect; nearly all actives have a fitted effect of over 65% in size
BAZ2B inh: blocks human BAZ2B; AlphaScreen BAZ2B-H3K14Ac peptide displacement; Potency, µM (series often up to 114 µM), for the others: at the top dose activity change, negative = inhibition, hits mostly inhibitors; 4.4% of 360,000 active; also: % is scaled to controls: 0 for no effect and ±100 for the full control effect; nearly all actives have a fitted effect of over 60% in size
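Inhibition is scored as reduced AlphaScreen emission. The BAZ2B/b-H3(5-23)K14Ac complex (50 nM each) in PBS pH 7.4, 0.01% Tween-20 meets compound (up to 110 uM) for 30 min at RT before bead addition.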
Numbers without * were called inactive; ? = inconclusive; . = no result given; [ ] = remark or other dose. Calls follow the shape of the dose curve; as a rule, active = well fitted curve in the direction sought with a large enough effect; inconclusive = small, poorly fitted or top-dose-only effect, or another doubt; inactive = no such curve, though single readings can be large; an effect the other way counts as inactive or inconclusive. Potency is read from the fitted curve at half-maximal effect.

SMILES	G9a block	Sfp inh	JMJD2A Tudor inh	HP1b binding inh	PLK1 PBD block	BAZ2B inh
C=CCOc1ccc(CNC(C)(C)CO)cc1OC	110.3%[59 µM]	11.0%	-8.8%	10.6%	-0.8%	-28.0%
O=C(O)c1cc(N/N=C/c2ccc3c(c2)OCO3)ccc1Cl	50.1µM*	-5.4%	-25.3%	38.9%	-7.1%	?
Nc1ccc2c(c1)OC1(CCCCC1)O2	-17.0%[59 µM]	-5.9%	56.2µM*	?	-7.7%	?
CN(C)S(=O)(=O)c1cccc(NC(=O)COC(=O)c2cc3ccccc3oc2=O)c1	79.4µM*	16.0%	-11.3%	25.0%	-23.0%	18.2%
Cc1ccc(NCN2C(=O)C3C4C=CC(C4)C3C2=O)cc1 (stereo not given)	7.0%	0.0%	17.8µM*	-8.1%	3.36µM*	8.9%
CCOC(=O)C1CCN(Cc2ccc(F)cc2)CC1	?	-25.2%	3.98µM*	?	1.3%	-34.0%
C=CCOc1ccccc1C(=O)/C=C1/C(=O)Nc2ccccc21	?	79.4µM*	?	-12.6%	?	-34.2%
CCN(CC)c1ccc(NC(=O)COc2ccccc2C)cc1S(=O)(=O)Nc1ccccc1OC	10µM*	20µM*	?	?	5.32µM*	-7.1%
C=CCn1c(-c2ccc(=O)n(Cc3ccccc3)c2)n[nH]c1=S	17.8µM*	-3.4%	.	.	.	-23.2%
COc1ccc2nc(N3CCN(C(=O)c4ccc5ncsc5c4)CC3)sc2c1	-5.5%[0.501 µM]	.	-9.2%	20.8%	-4.4%	-4.3%
Cc1ccccc1OCCC(=O)N1CCN(S(=O)(=O)c2ccc(Cl)cc2)CC1	44.7µM*	.	-17.9%	34.3%	-1.2%	-27.8%
COc1cccc(C2CC(=O)Nc3c2c(=O)nc2c(C)cccn32)c1OC (stereo not given)	-3.9%[59 µM]	.	-25.9%	44.9%	.	-1.4%
CCc1ccccc1NC(=O)c1ccc2c(c1)N(Cc1cc(C)ccc1C)C(=O)c1ccccc1S2(=O)=O	-7.8%[59 µM]	.	-21.9%	14.1%	.	-20.4%
O=C(Cc1cccc(NC(=O)C2CCN(C(=O)C3CCCCC3)CC2)c1)Nc1cccc(C(=O)N2CCCC2)c1	18.0%[2.33 µM]	.	-11.3%	30.8%	9.8%	0.7%
Oc1c(Br)cc(Br)cc1CNc1cccc2cccnc12	.	39.8µM*	?	-16.1%	-5.7%	?
O=C(NNC(=S)Nc1ccc(F)c(Cl)c1)c1ccccc1Br	-39.4%[12.7 µM]	56.2µM*	-35.5%	-0.8%	?	-0.3%
O=C(NCC(=O)N(CCN1CCOCC1)C(C(=O)NC1CCCC1)c1cccnc1)c1cccs1 (stereo not given)	-3.1%	29.2%	-8.6%	8.4%	-2.0%	2.4%
O=C(c1cnccn1)N1CCC2(CCCN(C(c3ccccc3)c3ccccc3)C2)CC1	4.1%[12.7 µM]	0.9%	.	.	.	.
O=C(NCc1ccco1)c1ccc2c(=O)n(CC3CCCO3)c(=S)[nH]c2c1 (stereo not given)	8.91µM*	-11.8%	-11.3%	45.0%	-4.0%	9.1%
COc1ccccc1CNC(=O)[C@H](Cc1c[nH]c2ccccc12)NC(=O)[C@@H]1Cc2ccccc2CN1	12.6µM*	22.9%	-27.2%	26.1%	-7.4%	?
C/C=C/c1cc(CN2CCN(c3ccccc3)CC2)c(O)c(OC)c1	?	-0.1%	?	-0.8%	-1.3%	.
COC(=O)CSc1[nH]c(=O)cc(C)c1C#N	1.5%	10.3%	-20.3%	10.0%	-9.1%	0.3%
CCCCCNC(=O)c1c[nH]c2ccc(S(=O)(=O)N3CCC(C)CC3)cc2c1=O	1.7%[59 µM]	.	-9.8%	34.3%	.	7.5%
O=C(CSc1ccc(-c2ccccc2)nn1)NC1CCCCC1	.	-29.4%	-4.8%	12.8%	-29.2%	-3.0%
Cc1cccc(NC(=O)CO/N=C/c2ccc3c(c2)OCO3)c1	4.9%[59 µM]	-12.0%	-7.4%	51.1%	-4.7%	3.1%
Cc1ccccc1CN1C(=O)C(O)(CC(=O)c2cccc(Br)c2)c2ccccc21 (stereo not given)	13.4%[59 µM]	.	-32.4%	38.7%	.	1.0%
CCOC(=O)c1c(CSc2ccccc2)n(C)c2cc(Br)c(OC)c(O)c12	21.3%	12.5%	-7.5%	24.7%	-4.4%	-21.3%

From PubChem
